# Results taken from ChEMBL document CHEMBL2218924, “A broad activity screen in support of a chemogenomic map for kinase signalling research and drug discovery” (Biochem J, 2013).
# Experiments:
# [1] = target: Tyrosine-protein kinase Yes (Homo sapiens) (UniProt P07947); conditions: at 1 µM
# [2] = target: Tyrosine-protein kinase Yes (Homo sapiens) (UniProt P07947); conditions: at 10 µM
# [3] = target: T1, Tyrosine-protein kinase ZAP-70 (Homo sapiens) (UniProt P43403); conditions: at 1 µM
# T1 sequence (whole entry): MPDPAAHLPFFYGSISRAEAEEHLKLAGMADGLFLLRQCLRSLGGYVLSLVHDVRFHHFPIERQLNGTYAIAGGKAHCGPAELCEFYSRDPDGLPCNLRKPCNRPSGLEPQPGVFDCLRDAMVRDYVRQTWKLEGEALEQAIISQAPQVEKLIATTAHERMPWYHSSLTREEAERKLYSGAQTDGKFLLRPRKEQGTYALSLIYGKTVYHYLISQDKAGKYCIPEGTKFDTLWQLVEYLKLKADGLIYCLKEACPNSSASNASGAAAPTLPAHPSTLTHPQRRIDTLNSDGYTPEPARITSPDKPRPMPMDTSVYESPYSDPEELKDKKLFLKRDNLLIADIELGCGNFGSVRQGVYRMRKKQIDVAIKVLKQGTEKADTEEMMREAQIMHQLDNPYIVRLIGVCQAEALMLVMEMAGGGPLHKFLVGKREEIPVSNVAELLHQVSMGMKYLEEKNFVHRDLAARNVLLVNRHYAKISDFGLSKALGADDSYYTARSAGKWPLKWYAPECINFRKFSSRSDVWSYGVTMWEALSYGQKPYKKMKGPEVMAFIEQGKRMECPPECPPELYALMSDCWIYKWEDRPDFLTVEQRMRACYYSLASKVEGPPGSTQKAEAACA
# [4] = target: Death-associated protein kinase 3 (Homo sapiens) (UniProt O43293); conditions: at 1 µM
# Death-associated protein kinase 3 (Homo sapiens), sequence (O43293 whole entry, looked up): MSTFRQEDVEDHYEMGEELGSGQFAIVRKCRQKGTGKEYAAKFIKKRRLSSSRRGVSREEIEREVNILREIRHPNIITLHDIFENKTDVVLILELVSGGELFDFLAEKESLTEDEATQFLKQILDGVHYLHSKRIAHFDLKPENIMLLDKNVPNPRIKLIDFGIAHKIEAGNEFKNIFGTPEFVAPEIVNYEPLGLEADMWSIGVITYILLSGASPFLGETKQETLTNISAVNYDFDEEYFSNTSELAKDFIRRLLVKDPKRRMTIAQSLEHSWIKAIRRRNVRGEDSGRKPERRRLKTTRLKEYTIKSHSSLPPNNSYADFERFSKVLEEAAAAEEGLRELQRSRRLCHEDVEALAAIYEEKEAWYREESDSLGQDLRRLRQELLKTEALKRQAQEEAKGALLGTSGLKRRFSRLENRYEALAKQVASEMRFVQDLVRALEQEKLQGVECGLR
# [5] = target: Death-associated protein kinase 3 (Homo sapiens) (UniProt O43293); conditions: at 10 µM
# [6] = target: RAF proto-oncogene serine/threonine-protein kinase (Homo sapiens) (UniProt P04049); conditions: at 10 µM
# [7] = target: Serine/threonine-protein kinase WNK3 (Homo sapiens) (UniProt Q9BYP7); conditions: at 10 µM
# Serine/threonine-protein kinase WNK3 (Homo sapiens), sequence (Q9BYP7 whole entry): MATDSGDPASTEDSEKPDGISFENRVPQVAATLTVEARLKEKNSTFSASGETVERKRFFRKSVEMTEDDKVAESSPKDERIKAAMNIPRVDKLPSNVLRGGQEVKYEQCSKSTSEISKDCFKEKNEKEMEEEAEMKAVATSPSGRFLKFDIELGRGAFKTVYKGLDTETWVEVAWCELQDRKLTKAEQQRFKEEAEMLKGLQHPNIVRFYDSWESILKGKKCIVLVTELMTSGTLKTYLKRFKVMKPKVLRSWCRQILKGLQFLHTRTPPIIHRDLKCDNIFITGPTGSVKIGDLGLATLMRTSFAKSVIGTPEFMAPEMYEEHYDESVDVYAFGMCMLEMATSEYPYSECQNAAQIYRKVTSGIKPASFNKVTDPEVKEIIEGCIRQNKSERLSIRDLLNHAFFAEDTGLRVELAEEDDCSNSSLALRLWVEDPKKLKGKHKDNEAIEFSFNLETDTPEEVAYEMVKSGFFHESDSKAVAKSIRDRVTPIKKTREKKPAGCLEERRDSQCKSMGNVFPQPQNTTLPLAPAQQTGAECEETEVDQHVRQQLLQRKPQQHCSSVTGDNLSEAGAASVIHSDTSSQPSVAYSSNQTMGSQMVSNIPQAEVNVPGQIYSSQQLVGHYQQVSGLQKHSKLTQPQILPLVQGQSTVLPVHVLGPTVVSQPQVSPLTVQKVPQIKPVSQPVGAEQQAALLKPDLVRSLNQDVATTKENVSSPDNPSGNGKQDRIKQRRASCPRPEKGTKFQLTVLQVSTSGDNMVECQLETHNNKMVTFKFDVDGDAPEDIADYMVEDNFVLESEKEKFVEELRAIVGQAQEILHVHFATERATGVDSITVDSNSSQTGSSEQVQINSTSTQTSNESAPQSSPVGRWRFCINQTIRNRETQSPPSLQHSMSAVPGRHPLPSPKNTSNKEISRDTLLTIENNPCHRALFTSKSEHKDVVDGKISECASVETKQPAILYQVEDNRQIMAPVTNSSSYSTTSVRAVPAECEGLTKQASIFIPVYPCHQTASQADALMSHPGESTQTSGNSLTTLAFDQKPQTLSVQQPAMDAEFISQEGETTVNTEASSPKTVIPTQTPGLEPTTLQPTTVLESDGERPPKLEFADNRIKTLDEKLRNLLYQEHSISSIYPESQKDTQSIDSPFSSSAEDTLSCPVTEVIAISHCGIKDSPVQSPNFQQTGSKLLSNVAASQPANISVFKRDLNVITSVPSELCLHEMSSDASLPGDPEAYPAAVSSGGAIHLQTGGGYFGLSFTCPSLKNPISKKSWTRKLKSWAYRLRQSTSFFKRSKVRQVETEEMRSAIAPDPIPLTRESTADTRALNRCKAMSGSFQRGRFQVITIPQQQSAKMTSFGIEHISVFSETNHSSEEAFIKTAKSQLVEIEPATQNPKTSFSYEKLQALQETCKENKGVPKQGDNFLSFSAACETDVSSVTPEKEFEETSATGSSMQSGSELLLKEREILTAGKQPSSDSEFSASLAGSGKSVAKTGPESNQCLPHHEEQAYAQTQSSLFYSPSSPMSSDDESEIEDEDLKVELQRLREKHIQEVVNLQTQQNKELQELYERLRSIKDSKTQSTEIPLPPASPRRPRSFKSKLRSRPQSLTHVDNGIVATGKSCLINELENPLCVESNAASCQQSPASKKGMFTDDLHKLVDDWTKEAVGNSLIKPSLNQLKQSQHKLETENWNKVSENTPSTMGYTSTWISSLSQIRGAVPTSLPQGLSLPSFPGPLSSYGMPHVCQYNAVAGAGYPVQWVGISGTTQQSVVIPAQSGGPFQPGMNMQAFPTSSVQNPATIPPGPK
# [8] = target: RAF proto-oncogene serine/threonine-protein kinase (Homo sapiens) (UniProt P04049); conditions: at 1 µM
# [9] = target: Serine/threonine-protein kinase WNK2 (Homo sapiens) (UniProt Q9Y3S1); conditions: at 10 µM
# Serine/threonine-protein kinase WNK2 (Homo sapiens), sequence (Q9Y3S1 whole entry): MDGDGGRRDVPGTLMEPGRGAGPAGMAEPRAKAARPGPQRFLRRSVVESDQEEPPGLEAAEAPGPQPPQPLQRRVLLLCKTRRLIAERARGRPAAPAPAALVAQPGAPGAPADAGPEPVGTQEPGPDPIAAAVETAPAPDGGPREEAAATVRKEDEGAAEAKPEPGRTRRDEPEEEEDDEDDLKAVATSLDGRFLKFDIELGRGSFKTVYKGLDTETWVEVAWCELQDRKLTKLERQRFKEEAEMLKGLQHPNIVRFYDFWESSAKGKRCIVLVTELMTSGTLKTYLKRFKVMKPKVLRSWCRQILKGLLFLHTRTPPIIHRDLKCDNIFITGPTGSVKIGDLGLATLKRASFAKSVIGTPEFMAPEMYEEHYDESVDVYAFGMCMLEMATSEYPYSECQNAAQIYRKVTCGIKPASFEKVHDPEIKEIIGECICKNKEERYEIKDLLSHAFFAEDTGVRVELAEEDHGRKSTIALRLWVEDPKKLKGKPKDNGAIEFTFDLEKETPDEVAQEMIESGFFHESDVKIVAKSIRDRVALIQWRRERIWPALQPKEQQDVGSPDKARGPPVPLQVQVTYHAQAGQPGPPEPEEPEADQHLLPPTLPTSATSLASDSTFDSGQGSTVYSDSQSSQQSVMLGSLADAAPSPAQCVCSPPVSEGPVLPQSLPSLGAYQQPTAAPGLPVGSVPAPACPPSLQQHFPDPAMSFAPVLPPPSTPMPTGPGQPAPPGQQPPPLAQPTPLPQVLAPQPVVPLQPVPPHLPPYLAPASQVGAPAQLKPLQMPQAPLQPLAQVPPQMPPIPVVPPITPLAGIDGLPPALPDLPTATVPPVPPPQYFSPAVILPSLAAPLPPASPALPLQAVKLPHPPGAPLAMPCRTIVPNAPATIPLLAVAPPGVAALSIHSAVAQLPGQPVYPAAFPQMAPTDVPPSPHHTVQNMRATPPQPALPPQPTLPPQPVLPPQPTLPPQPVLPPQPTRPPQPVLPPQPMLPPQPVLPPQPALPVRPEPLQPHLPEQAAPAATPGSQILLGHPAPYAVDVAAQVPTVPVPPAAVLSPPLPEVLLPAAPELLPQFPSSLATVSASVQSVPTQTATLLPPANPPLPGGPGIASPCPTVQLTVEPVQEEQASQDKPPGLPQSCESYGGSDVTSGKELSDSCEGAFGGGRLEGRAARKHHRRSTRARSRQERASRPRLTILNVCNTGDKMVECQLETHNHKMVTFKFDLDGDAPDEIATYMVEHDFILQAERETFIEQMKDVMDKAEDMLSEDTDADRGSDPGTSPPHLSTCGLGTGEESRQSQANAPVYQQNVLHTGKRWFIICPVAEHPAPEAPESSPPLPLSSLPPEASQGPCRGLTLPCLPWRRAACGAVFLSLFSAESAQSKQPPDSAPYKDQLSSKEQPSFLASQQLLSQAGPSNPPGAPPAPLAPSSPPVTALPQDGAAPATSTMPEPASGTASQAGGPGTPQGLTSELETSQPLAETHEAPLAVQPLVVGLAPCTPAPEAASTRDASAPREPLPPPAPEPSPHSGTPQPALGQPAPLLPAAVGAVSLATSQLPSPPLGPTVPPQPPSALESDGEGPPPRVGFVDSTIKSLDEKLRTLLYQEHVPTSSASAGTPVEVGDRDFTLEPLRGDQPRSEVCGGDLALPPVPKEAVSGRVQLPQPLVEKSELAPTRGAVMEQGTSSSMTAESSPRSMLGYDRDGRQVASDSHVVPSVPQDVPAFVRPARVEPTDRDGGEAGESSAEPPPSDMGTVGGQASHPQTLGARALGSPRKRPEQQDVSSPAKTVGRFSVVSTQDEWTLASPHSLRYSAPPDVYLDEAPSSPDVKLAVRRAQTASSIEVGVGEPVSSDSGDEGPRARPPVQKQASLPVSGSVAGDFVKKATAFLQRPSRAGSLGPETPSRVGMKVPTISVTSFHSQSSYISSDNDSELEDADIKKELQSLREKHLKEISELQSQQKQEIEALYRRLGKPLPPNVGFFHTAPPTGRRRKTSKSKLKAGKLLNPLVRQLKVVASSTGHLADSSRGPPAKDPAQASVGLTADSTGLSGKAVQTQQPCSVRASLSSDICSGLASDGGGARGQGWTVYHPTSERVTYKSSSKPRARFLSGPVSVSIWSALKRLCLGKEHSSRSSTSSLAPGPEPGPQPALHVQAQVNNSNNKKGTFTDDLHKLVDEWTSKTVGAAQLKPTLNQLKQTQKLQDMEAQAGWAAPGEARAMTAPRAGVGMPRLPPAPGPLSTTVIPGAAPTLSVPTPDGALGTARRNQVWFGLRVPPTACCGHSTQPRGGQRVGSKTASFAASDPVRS
# [10] = target: Serine/threonine-protein kinase WNK3 (Homo sapiens) (UniProt Q9BYP7); conditions: at 1 µM
# Tyrosine-protein kinase Yes (Homo sapiens), sequence (P07947 2-543 limits assumed): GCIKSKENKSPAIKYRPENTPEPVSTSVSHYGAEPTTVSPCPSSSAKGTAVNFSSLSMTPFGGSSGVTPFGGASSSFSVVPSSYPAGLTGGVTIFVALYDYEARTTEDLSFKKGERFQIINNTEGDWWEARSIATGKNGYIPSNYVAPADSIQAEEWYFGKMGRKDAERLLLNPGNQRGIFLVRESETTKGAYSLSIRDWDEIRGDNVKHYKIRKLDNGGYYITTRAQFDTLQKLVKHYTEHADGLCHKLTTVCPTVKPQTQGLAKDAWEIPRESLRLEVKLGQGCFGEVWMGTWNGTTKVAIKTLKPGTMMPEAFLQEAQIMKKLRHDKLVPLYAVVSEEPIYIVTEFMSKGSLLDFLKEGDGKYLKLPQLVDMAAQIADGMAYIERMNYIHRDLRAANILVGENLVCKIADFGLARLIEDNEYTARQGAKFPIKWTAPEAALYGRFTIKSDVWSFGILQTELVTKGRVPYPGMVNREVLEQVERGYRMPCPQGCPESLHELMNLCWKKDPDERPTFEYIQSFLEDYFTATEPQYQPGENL
smiles,measurement,setting,value
COc1cc2ncnc(Nc3cccc(Cl)c3)c2cc1OC,residual activity,[1],30%
same,residual activity,[2],3%
same,residual activity,[3],103%
same,residual activity,[4],89%
same,residual activity,[5],101%
same,residual activity,[6],72%
CCOc1nc(NC(=O)Cc2cc(OC)ccc2OC)cc(N)c1C#N,residual activity,[7],73%
same,residual activity,[8],74%
same,residual activity,[6],80%
Cc1cc(C)c(/C=C2\C(=O)Nc3ccccc32)[nH]1,residual activity,[9],82%
same,residual activity,[6],103%
O=C(Nc1ccc(Cl)cc1)c1ccccc1NCc1ccncc1,residual activity,[1],117%
same,residual activity,[2],75%
same,residual activity,[8],41%
same,residual activity,[6],9%
COc1ccc(CNC(=O)Nc2ncc([N+](=O)[O-])s2)cc1,residual activity,[9],70%
same,residual activity,[1],10%
same,residual activity,[2],13%
same,residual activity,[3],100%
same,residual activity,[8],78%
same,residual activity,[6],72%
CCN1/C(=C/C(C)=O)Sc2ccc(OC)cc21,residual activity,[9],70%
same,residual activity,[8],81%
same,residual activity,[6],77%
O=C1NC(=O)C(c2cn(CCCn3ccnc3)c3ccccc23)=C1Nc1ccccc1,residual activity,[3],101%
same,residual activity,[8],78%
same,residual activity,[6],71%
O=C(Nc1nc2ccccc2n1CCN1CCOCC1)c1cccc([N+](=O)[O-])c1,residual activity,[9],76%
same,residual activity,[4],83%
same,residual activity,[5],55%
CSc1nc(-c2ccc(F)cc2)c(-c2ccnc(NC(C)c3ccccc3)c2)[nH]1 (stereo unspecified),residual activity,[10],96% (inactive)
same,residual activity,[7],94%
same,residual activity,[1],99%
same,residual activity,[2],63%
same,residual activity,[4],84%
same,residual activity,[8],89%
same,residual activity,[6],65%
O=C1Nc2ccccc2/C1=C\c1c(Cl)[nH]c2ccccc12,residual activity,[9],61%
same,residual activity,[7],64%
same,residual activity,[8],85%
same,residual activity,[6],41%
COc1ccc(-c2cnc3c(-c4ccsc4)cnn3c2)cc1,residual activity,[3],122%
same,residual activity,[8],86%
same,residual activity,[6],97%
CC(C)c1nn(-c2c(Cl)cccc2Cl)c2nc(Cc3ccc(OCCO)cc3)[nH]c(=O)c12,residual activity,[9],93%
same,residual activity,[7],97%
same,residual activity,[2],93%
same,residual activity,[3],104%
same,residual activity,[5],129%
same,residual activity,[8],79%
same,residual activity,[6],76%
NCCNc1ncc(C(N)=O)c(Nc2cccc(C(F)(F)F)c2)n1,residual activity,[9],80%
same,residual activity,[1],64%
same,residual activity,[2],3%
O=c1cc(N2CCOCC2)oc2c(-c3ccccc3)cccc12,residual activity,[9],75%
same,residual activity,[8],68%
same,residual activity,[6],69%
CCCCc1c(-c2ccc(O)cc2)[nH]c2nccnc12,residual activity,[1],56%
same,residual activity,[2],51%
same,residual activity,[5],99%
same,residual activity,[8],84%
same,residual activity,[6],71%
O=C(NC(NC(=S)Nc1ccc(F)c([N+](=O)[O-])c1)C(Cl)(Cl)Cl)C(c1ccccc1)c1ccccc1 (stereo unspecified),residual activity,[9],95%
same,residual activity,[2],100%
same,residual activity,[3],126%
same,residual activity,[4],96%
same,residual activity,[5],100%
same,residual activity,[8],92%
O=C1Cc2c([nH]c3ccc([N+](=O)[O-])cc23)-c2ccccc2N1,residual activity,[1],56%
same,residual activity,[2],20%
same,residual activity,[3],125%
O=S(=O)(NCCNC/C=C/c1ccc(Br)cc1)c1cccc2cnccc12,residual activity,[1],116%
Nc1n[nH]c2nc3ccccc3nc12,residual activity,[9],94%
same,residual activity,[4],99%
same,residual activity,[5],94%
same,residual activity,[8],93%
same,residual activity,[6],69%
CN([C@@H](Cc1ccc(OS(=O)(=O)c2cccc3cnccc23)cc1)C(=O)N1CCN(c2ccccc2)CC1)S(=O)(=O)c1cccc2cnccc12,residual activity,[10],100% (inactive)
same,residual activity,[7],99%
O=C1Nc2ccc(Cl)cc2/C1=C/c1cc(Cl)c(O)c(Cl)c1,residual activity,[10],100% (inactive)
same,residual activity,[7],80%
same,residual activity,[1],96%
same,residual activity,[2],54%
same,residual activity,[3],96%
same,residual activity,[4],77%
same,residual activity,[5],78%
same,residual activity,[8],2%
same,residual activity,[6],-2%
Nc1ncnc2[nH]nc(Nc3ccc(F)cc3)c12,residual activity,[10],101% (inactive)
same,residual activity,[1],93%
same,residual activity,[2],21%
same,residual activity,[3],99%
same,residual activity,[4],116%
same,residual activity,[5],107%
same,residual activity,[8],56%
same,residual activity,[6],16%
